Measured values reported in the supplement of paper PMC12669032.

What was measured:
Assay in all cases: growth AUC relative to DMSO control (median of replicates) (fraction); higher = more growth (less inhibition), active = hit call of the paper
Conditions in all cases: 20 µM; 24 h;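 active = AUC reduced over 20% with Padj below 0.05 in at least 2 of 3 replicates; inactive = otherwise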
[1] = tested on: Akkermansia muciniphila
Method in brief: (§1)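 OD600 was recorded every hour for 24 h in anaerobic monocultures of gut bacteria kept at 37 °C in mGAM, seeded at OD600 0.05 and given 20 µM compound in 1% DMSO. The area under each growth curve was scaled to the plate median of solvent-only wells, or to row and column medians for the industrial chemical plate. Before this step, the minimum OD was set to 0. Reported values are medians of three biological replicates run on separate days.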

[2] = tested on: Bacteroides caccae
Method in brief: as §1

[3] = tested on: Bacteroides clarus
Method in brief: as §1

[4] = tested on: Bacteroides dorei
Method in brief: as §1

[5] = tested on: Bacteroides stercoris
Method in brief: as §1

[6] = tested on: Bacteroides thetaiotaomicron
Method in brief: as §1

[7] = tested on: Bacteroides uniformis
Method in brief: as §1

[8] = tested on: Bifidobacterium longum subsp. longum
Method in brief: as §1

[9] = tested on: Clostridium difficile
Method in brief: as §1

[10] = tested on: Collinsella aerofaciens
Method in brief: as §1

[11] = tested on: Coprococcus comes
Method in brief: as §1

[12] = tested on: Escherichia coli ED1a
Method in brief: as §1

[13] = tested on: Escherichia coli IAI1
Method in brief: as §1

[14] = tested on: Eubacterium rectale
Method in brief: as §1

[15] = tested on: Fusobacterium nucleatum subsp. animalis
Method in brief: as §1

[16] = tested on: Lactobacillus gasseri
Method in brief: as §1

[17] = tested on: Lactobacillus paracasei
Method in brief: as §1

[18] = tested on: Odoribacter splanchnicus
Method in brief: as §1

[19] = tested on: Parabacteroides distasonis
Method in brief: as §1

[20] = tested on: Parabacteroides merdae
Method in brief: as §1

Measured: growth AUC

COCCOc1ccccc1S(=O)(=O)NC(=O)Nc1nc(OC)nc(OC)n1
inactive: [1] 1.03 | [2] 0.976 | [3] 0.97 | [4] 0.962 | [5] 0.92 | [6] 1 | [7] 1.02 | [8] 1.06 | [9] 0.984 | [10] 0.908 | [11] 0.987 | [12] 0.959 | [13] 0.97 | [14] 0.983 | [15] 0.983 | [16] 0.88 | [17] 1.02 | [18] 1.08 | [19] 0.978 | [20] 0.94

Nc1ccc(S(=O)(=O)Nc2nccs2)cc1
inactive: [1] 0.9 | [2] 1.03 | [3] 0.992 | [4] 0.943 | [5] 0.985 | [6] 0.978 | [7] 1.02 | [8] 0.998 | [9] 0.98 | [10] 0.978 | [11] 1.02 | [12] 0.994 | [13] 0.968 | [14] 0.97 | [15] 0.993 | [16] 0.97 | [17] 1.02 | [18] 0.987 | [19] 1 | [20] 1.03

CC1=C(C(=O)Nc2ccccc2)CCCO1
inactive: [1] 0.955 | [2] 0.992 | [3] 1.01 | [4] 1.01 | [5] 0.951 | [6] 0.99 | [7] 1.06 | [8] 1.15 | [9] 1.01 | [10] 1.01 | [11] 1.01 | [12] 0.992 | [13] 0.981 | [14] 0.974 | [15] 0.969 | [16] 0.952 | [17] 1.03 | [18] 1.05 | [19] 0.974 | [20] 1.01

CC(C)c1cc(Oc2ccccc2)cc(C(C)C)c1NC(=S)NC(C)(C)C
inactive: [1] 0.863 | [2] 0.984 | [3] 0.96 | [4] 0.983 | [5] 0.98 | [6] 0.97 | [7] 0.998 | [8] 0.929 | [9] 0.957 | [10] 1.03 | [11] 0.896 | [12] 1.01 | [13] 1.01 | [15] 0.911 | [16] 0.978 | [17] 1.03 | [18] 0.989 | [19] 1.05 | [20] 0.957
active: [14] 0.45

C=CCc1ccc(O)c(OC)c1
inactive: [1] 0.933 | [2] 0.993 | [3] 1.04 | [4] 1 | [5] 0.975 | [6] 0.967 | [7] 1.03 | [8] 1.01 | [9] 1.01 | [10] 0.973 | [11] 0.971 | [12] 1.03 | [13] 1 | [14] 1.01 | [15] 1 | [16] 0.95 | [17] 0.957 | [18] 0.96 | [19] 0.97 | [20] 0.996

CC(C)CCCCCCc1ccc(O)cc1
inactive: [1] 0.981 | [2] 1.03 | [3] 1.03 | [4] 1.01 | [5] 0.923 | [6] 0.992 | [7] 0.965 | [8] 1.03 | [9] 1.07 | [10] 0.979 | [11] 1.01 | [12] 1.02 | [13] 1.01 | [14] 0.879 | [15] 1.16 | [16] 0.948 | [17] 1.03 | [18] 1.05 | [19] 1.02 | [20] 0.968

C=O
inactive: [1] 0.996 | [2] 1.01 | [3] 0.982 | [4] 1.02 | [5] 1.03 | [6] 0.972 | [7] 0.988 | [8] 0.984 | [9] 0.968 | [10] 1.04 | [11] 0.998 | [12] 1.03 | [13] 0.999 | [14] 0.921 | [15] 1 | [16] 1.04 | [17] 1.06 | [18] 1.03 | [19] 1.03 | [20] 1.03

CCCCCCCCCCCC[N+](C)(C)Cc1ccc(CC)cc1.[Cl-]
inactive: [1] 0.765 | [4] 0.92 | [9] 0.73 | [12] 0.981 | [13] 0.945 | [14] 0.863 | [15] 0.902 | [17] 0.708 | [18] 0.973
active: [2] 0.0238 | [3] 0.234 | [5] 0.00577 | [6] 0.00582 | [7] 0.0211 | [8] 0.665 | [10] 0.502 | [11] 0.374 | [16] 0.651 | [19] 0.671 | [20] 0.708

NC1=C(Cl)C(=O)c2ccccc2C1=O
inactive: [1] 0.886 | [2] 1.12 | [4] 0.965 | [5] 0.83 | [6] 0.906 | [7] 0.88 | [8] 0.887 | [9] 0.938 | [10] 1.01 | [11] 1 | [12] 0.896 | [13] 0.804 | [14] 1.19 | [15] 1.25 | [16] 0.863 | [17] 0.995 | [18] 0.876 | [20] 0.88
active: [3] 0.716 | [19] 0.528

CCCCC(CC)COC(=O)COc1ccc(Cl)cc1C (stereo not given)
inactive: [1] 1.15 | [2] 0.995 | [3] 0.997 | [4] 0.977 | [5] 0.983 | [6] 0.987 | [7] 0.943 | [8] 0.986 | [9] 0.979 | [10] 0.907 | [11] 1.03 | [12] 0.981 | [13] 1.01 | [14] 1.05 | [15] 0.989 | [16] 0.828 | [17] 0.962 | [18] 0.934 | [19] 0.923 | [20] 0.937

CCC(C)c1cc([N+](=O)[O-])cc([N+](=O)[O-])c1OC(=O)OC(C)C (stereo not given)
active: [5] 0.294 | [15] 0.611
inactive: [1] 1.05 | [2] 0.909 | [3] 0.81 | [4] 0.892 | [6] 0.875 | [7] 0.881 | [8] 0.959 | [9] 0.945 | [10] 0.915 | [11] 0.867 | [12] 0.911 | [13] 0.929 | [14] 1.02 | [16] 0.859 | [17] 0.951 | [18] 1.09 | [19] 0.979 | [20] 0.929

Cc1cc(N(C)C)nc(Cl)n1
inactive: [1] 0.999 | [2] 0.916 | [3] 1.02 | [4] 0.985 | [5] 1.26 | [6] 1.02 | [7] 0.98 | [8] 0.985 | [9] 0.976 | [10] 0.977 | [11] 0.97 | [12] 1.02 | [13] 0.992 | [14] 1.06 | [15] 1.11 | [16] 0.947 | [17] 0.99 | [18] 0.998 | [19] 1.03 | [20] 0.998

CC(C)(NC(=O)C(Br)C(C)(C)C)c1ccccc1 (stereo not given)
inactive: [1] 0.896 | [2] 1.01 | [3] 0.924 | [4] 0.995 | [5] 0.766 | [6] 0.971 | [7] 1.06 | [8] 0.84 | [9] 1.01 | [10] 1.01 | [11] 0.959 | [12] 1.01 | [13] 0.983 | [14] 0.889 | [15] 0.895 | [16] 1.12 | [17] 0.895 | [18] 0.983 | [19] 0.97 | [20] 0.95

Clc1ccc(Sc2cc(Cl)c(Cl)cc2Cl)cc1
inactive: [1] 1.05 | [2] 0.943 | [3] 0.993 | [4] 1.04 | [5] 0.985 | [6] 0.98 | [7] 0.984 | [8] 0.986 | [9] 1 | [10] 0.936 | [11] 0.964 | [12] 0.972 | [13] 0.984 | [14] 0.943 | [15] 1.04 | [16] 0.86 | [17] 1.05 | [18] 1.1 | [19] 1.01 | [20] 0.976

COc1ccc(Oc2ccc(NC(=O)N(C)C)cc2)cc1
inactive: [1] 0.887 | [2] 1 | [3] 0.958 | [4] 0.98 | [5] 0.951 | [6] 0.982 | [7] 0.948 | [8] 0.957 | [9] 0.99 | [10] 1 | [11] 0.992 | [12] 0.977 | [13] 0.996 | [14] 0.851 | [15] 0.906 | [16] 1.11 | [17] 1.01 | [18] 0.974 | [19] 0.989 | [20] 0.943

CNC(=O)/C(=N/OC)c1ccccc1CO/N=C(C)/C(=N/OC)C(/C)=N/OC
inactive: [1] 0.957 | [2] 0.983 | [3] 0.98 | [4] 1 | [5] 0.991 | [6] 0.976 | [7] 0.976 | [8] 0.989 | [9] 0.979 | [10] 1.03 | [11] 1.01 | [12] 1.01 | [13] 1.05 | [14] 0.928 | [15] 0.91 | [16] 1.16 | [17] 0.998 | [18] 0.989 | [19] 0.997 | [20] 0.976
